From ChEMBL document CHEMBL3988442, “University of Dundee, Small-Polar-MMV Screening Library” (2021)
Hit rate of the full screen: of about 48,000 compounds, about 13,000 (27%) showed an effect of 50% or more. The list shows a part of the results.

What follows are compounds tested on Wolbachia pipientis (assay: Anti-Wolbachia Cell-Based Screen). Conditions: 5 µM.
Format: functional
Design: scale not given: in the data most compounds retested in dose-response had high values

SMILES | Percent Effect
Br.Cc1cc(C)c(N(CC(O)CNCc2ccccc2)S(C)(=O)=O)c(C)c1 (configuration not stated) | 104.6%
O=C(NC1CC1)[C@@H]1CCO[C@@H]2CCN(CC3CCC3)C[C@@H]21.O=C(O)C(F)(F)F | 20.69%
CN1CCCN(C(=O)c2cnsn2)c2cc(F)ccc21 | 119.4%
Cc1nccn1CCC1CCCCN1Cc1ccc2c(c1)OCCO2 (configuration not stated) | 18.54%
Cc1nc[nH]c1-c1nccn1CCN1CCOC1=O | 102.9%
CN(C)C(=O)NC1COC2(CCN(C(=O)c3ccc(Cl)cc3)CC2)C1 (configuration not stated) | -7.709%
O=C(c1ccco1)N1CCCC(c2cc(C(F)(F)F)n3ncnc3n2)C1 (configuration not stated) | 95.67%
CN(C)C(=O)COC[C@]12COC[C@H]1CN(C1CCCC1)C2.O=C(O)C(F)(F)F | 91.16%
Cc1ccc(S(=O)(=O)NCC2(O)CCOc3ccccc32)s1 (configuration not stated) | 0.721%
CN(Cc1ccccc1)C(=O)CCN1C[C@H](C2CC2)[C@@H](N(C)C)C1 | 117.2%
CC(C)N1CCc2[nH]nc(C(=O)N3CCOCC3)c2C1.O=C(O)C(F)(F)F.O=C(O)C(F)(F)F | -15.4%
O=C(c1ccoc1)N1CCO[C@]2(CCC[C@@H]2COCc2ccncc2)C1 | -6.569%
CC(C)CC(NC(=O)c1cc(C2CC2)n[nH]1)c1ncnn1C (configuration not stated) | -18.23%
CN(CC(=O)NCc1cc2ccccc2o1)S(C)(=O)=O | 6.61%
CC(C)O[C@H]1CN(C(=O)CCN2CCCCO2)C[C@@H]1O | -9.995%
O=C(CC1CCN(CCc2ccccc2)CC1)NC1CCOCC1 | 134.1%
O=C(COC1CCCCC1)Nc1ccn(Cc2cccnc2)n1 | 3.333%
O=C(NC1CC1)N1CCc2ccc(=O)n(CCN3CCCC3)c2CC1.O=C(O)C(F)(F)F | -8.445%
CN1CC(=O)N(c2ccccc2)CC12CCN(Cc1cccnc1)C2.O=C(O)C(F)(F)F.O=C(O)C(F)(F)F.O=C(O)C(F)(F)F (configuration not stated) | -4.544%
O=C1NCCCCC1NC(=O)C1(c2ccccc2)CCOCC1 (configuration not stated) | -10.73%
COc1ccc(-c2cc[nH]n2)cc1CNC1CCCC1 | -3.837%
COc1cc(Cl)c(C)cc1NC(=O)CCNc1ccc(C#N)cn1 | -3.637%
CCc1nc2ccccc2c(=O)n1CC1(O)CCN(CC(=O)OC)CC1 | 94.95%
Nc1nc(N)c2c(n1)OC1(CCN(C(=O)CC3CCNCC3)CC1)C2 | 145.9%
O=S(=O)(Nc1cnc(N2CCOCC2)nc1)c1cccc(F)c1 | -8.595%

SMILES | Percent Effect
Cc1ccc(-c2[nH]c3ccccc3c2C(=O)O)c(C)c1 | 112.6%
CCC(=O)NCC(Cc1cccc(F)c1)n1cccc1 (configuration not stated) | -1.872%
O=C(O)C(F)(F)F.O=C(c1ccco1)N1CCOC2(COCCN(c3ncccn3)C2)C1 (configuration not stated) | -16.99%
O=C(CN1CCN(c2ccnc3c(F)ccc(F)c23)CC1)N1CCCC1 | -6.623%
COC(=O)C(CNC(=O)Nc1cn[nH]c1)Cc1cccc(C)c1 (configuration not stated) | -11.43%
COCc1n[nH]/c(=N\C(=O)c2c3c(nc4onc(C)c24)CCC3)s1 | 76.74%
CN(C)c1ncc2c(O)nc(C3CCNCC3)cc2n1.Cl | 122.5%
CCN(CC)CC[C@H]1CN(C(=O)c2ccc(F)cc2)CC[C@H]1CC(=O)O | 0.9693%
O=C(Cn1cc(Cl)cn1)NCCN1CCC(O)(c2ccc(F)cc2)CC1 | 66.04%
COc1ccc(C)cc1NC(=O)Nc1cnc(N2CCN(C)CC2)nc1 | -7.75%
COc1cccc(OCCc2cncc(C(N)=O)c2)c1 | -19.41%
CS(=O)(=O)NCc1cc2n(n1)CCCN(Cc1nc3ccccc3[nH]1)C2 | 2.68%
CCc1nc(C)ncc1C(=O)N1CCCC(n2nc(C)nc2C)C1 (configuration not stated) | -5.056%
O=C(C1SCCc2ccccc21)N1CCC(O)CC1 (configuration not stated) | -12.36%
CCN1CCC(CNCc2cc(C)ccc2OC)C1 (configuration not stated) | 23.09%
Cc1noc([C@@H]2CCCN2C(=O)C2CCN(C(=O)C3CCC3)CC2)n1 | -13.41%
CCn1ccnc1CN1CCN(C(C)C(=O)N2CCCC2)CC1 (configuration not stated) | 111.2%
Cc1ccn(CCC(=O)N2CCOC(c3nc(-c4cccs4)no3)C2)n1 (configuration not stated) | -6.468%
O=C(NC[C@@H]1CCCO1)c1cc(Br)cnc1N1CCCCC1 | 112.6%
CC(=O)N1CCC(C)(c2cc[nH]n2)CC1 | 158.8%
COc1ccc(OCC(=O)NS(=O)(=O)c2cc(F)ccc2F)cc1 | 18.57%
COc1ccc(C)cc1NC(=O)CNc1ccn(CC(N)=O)n1 | -13.27%
CCc1nc(CN2CCN(c3ncnc4cc(F)ccc34)CC2)no1 | -16.98%
O=C(CC1CC1)N1C[C@H]2CN(CC3CC3)C(=O)[C@H]2C1 | -33.8%
Cc1cc2[nH]c(CN3CCOC(c4ccc(F)cc4)C3)cc(=O)n2n1 (configuration not stated) | -0.7414%

SMILES | Percent Effect
CC(NCCn1cccn1)c1ccccc1Cl (configuration not stated) | 12.43%
CC(OCC1CC1)C(=O)N1CCCN(c2cccnn2)CC1 (configuration not stated) | -4.711%
O=C(C1CC(F)(F)C1)N1C[C@@H]2CN(CC3CCCC3)CCO[C@@H]2C1.O=C(O)C(F)(F)F | 97.34%
CSc1ccc(NCC(=O)NC(=O)NCC(F)(F)F)cc1F | 2.815%
COc1ccc(F)cc1C(=O)N1C[C@H]2CC[C@@H]1CN(c1ncccn1)C2 | 11.2%
O=C(COc1cccnc1)N1CCOC(C(F)(F)F)C1 (configuration not stated) | -4.014%
Cc1ccc(N(C)S(=O)(=O)c2cc(C(=O)O)cs2)cc1 | 139%
CC(C)N1CC(c2ncc(-c3ccc4c(c3)OCCO4)[nH]2)CC1=O (configuration not stated) | 5.292%
COCCN(C)C(=O)c1ccc(OC)cc1O | -1.632%
O=C(C1CCC2(CCN(CC3CCOCC3)CC2)O1)N1CCCC1.O=C(O)C(F)(F)F (configuration not stated) | -34.36%
Cc1ccc(S(N)(=O)=O)cc1C(=O)N1C[C@@H](CN(C)C)[C@@H](CO)C1 | 4.643%
Cc1ccc(-c2cnc3n2CCN(C)C32CCN(CC3CC3)CC2)cc1.O=C(O)C(F)(F)F.O=C(O)C(F)(F)F.O=C(O)C(F)(F)F | 0.5048%
CC(=O)NC[C@H]1OC[C@@H](NC2CCC(F)(F)CC2)[C@@H]1O | -10%
CC(CO)N1CCN(C(=O)OC(C)(C)C)CC1 (configuration not stated) | -0.0103%
O=C(CN1CCCC1Cn1cccn1)NCCOc1cccc(F)c1 (configuration not stated) | 99.45%
Cc1nc(CN(C)C(=O)C2CCC(=O)N(CCN(C)C)C2)cs1 (configuration not stated) | 7.495%
CCS(=O)(=O)N1CC[C@@H]2[C@H]1CCC(=O)N2CCOC | 101.4%
CCN(CC)CC(=O)N1CCN(CCc2ccncc2)CC1 | -8.418%
CC(C)[C@@H]1CN(Cc2ccccc2C#N)C[C@H]1N(C)C | 11.57%
CC(C)CS(=O)(=O)N1C[C@H]2C[C@H](C(=O)N3CCCC3)[C@@H](C1)O2 | 109.6%
O=C(N1CCOCC1)N1C(CN2CCOCC2)[C@]2(O)CC[C@H]1CC2 (some centres not stated) | 118.3%
CNC(=O)c1cccc(CNC(C)c2cc(Cl)ccc2OC)c1 (configuration not stated) | 8.961%
CC(CO)NC(=O)c1ccc2[nH]/c(=N\S(C)(=O)=O)sc2c1 (configuration not stated) | 96.98%
Cc1ccc(C(=O)NS(=O)(=O)Cc2ccon2)c(C)c1 | -32.05%
CC(C)(C)n1ncc2c(=O)[nH]c(N3CC(O)C3)nc21 | 23.02%

SMILES | Percent Effect
CCOCC1CCCN(C(=O)NCc2ccc(-c3ccn[nH]3)cc2)C1 (configuration not stated) | 107.6%
CC(=O)NCC(=O)N1CC[C@H](OCC2CC2)[C@@H]1Cc1cccnc1.O=C(O)C(F)(F)F | -17.55%
CC(C)N1CCC(NC(=O)NCc2ccccc2)CC1 | 1.205%
Cc1ncsc1C(=O)N(C)CCc1ccncc1 | -1.181%
Cc1n[nH]c(C)c1CCN(C)c1ccc(-c2nc(C3CC3)no2)cn1 | 5.085%
CS(=O)(=O)N1C[C@H]2CN(CC3CC3)C(=O)[C@H]2C1 | 101.9%
Cc1ncc(-c2ccnc(N3CC[C@H](O)C3)n2)c(-c2cccnc2)n1 | 109%
O=C(c1ccc(F)cc1)N1C[C@@H]2CN(c3ncccn3)C[C@@H]2C1 | 2.652%
CN(C)c1cnn(CC(=O)N2CCN(Cc3cccs3)CC2)c(=O)c1 | 2.186%
CCN(CC)Cc1cc(C(=O)N2CCC3(CCN(C)CC3)C2)c(C)o1 | 8.973%
CN(C)C(=O)Cn1cc(C#N)c(=O)c2cc(Br)ccc21 | -22.43%
O=C(O)C(F)(F)F.c1ncn(Cc2cn3c(n2)CN(CC2CCCC2)CC3)n1 | -2.888%
COC1CCCN(C(=O)NCC(C)(C)SC)C1 (configuration not stated) | -6.562%
Cc1cccc(Cl)c1NC(=O)Cn1cc(C(=O)O)ccc1=O | 9.076%
COc1cc(N2CCC3(CC2)CN(CCO)c2ccccc23)ncn1 | 112.4%
CC(C)N1CCc2ncn(C(C)C)c2C1C(=O)NCCN1CCCC1 (configuration not stated) | -11.46%
CC(C)CCN(C(=O)c1cc2c([nH]c1=O)CCCC2=O)C1CC1 | -4.935%
O=c1[nH]nc2nc(N3CCOCC3)ccn12 | 3.869%
CCOC(C)c1noc(CN2CCN(CC3CCCC3)CC2)n1 (configuration not stated) | -4.058%
Cc1nn(C)c(N(C)C)c1CNCc1cccc(OCCN(C)C)c1 | -12.69%
Cc1cc(C)c2nc(CN3CCOCC(O)C3)cc(O)c2c1 (configuration not stated) | -68.16%
CCNC(=O)N1C[C@@H]2OCC(=O)N(C(C)C)[C@@H]2C1 | -6.666%
